“And” between values parts separate entries of the source, which are not always exact repeats. Equal values may be shown once. In all, about 16,000 compounds went through this assay and about 5,700 (36%) were called active. Inconclusive results (about 24%) are left out. Calls come from the whole dose curve; as a rule, active = well fitted curve in the direction sought with a large enough effect; inconclusive = small, poorly fitted or top-dose-only effect, or effect the other way; inactive = no such curve, though single readings can be large or run the other way. This is one part of the list.
% is set by controls: 0 for no effect and ±100 for the full control effect.

Cytochrome P450 1A2 (Homo sapiens), sequence (P05177 whole entry, looked up): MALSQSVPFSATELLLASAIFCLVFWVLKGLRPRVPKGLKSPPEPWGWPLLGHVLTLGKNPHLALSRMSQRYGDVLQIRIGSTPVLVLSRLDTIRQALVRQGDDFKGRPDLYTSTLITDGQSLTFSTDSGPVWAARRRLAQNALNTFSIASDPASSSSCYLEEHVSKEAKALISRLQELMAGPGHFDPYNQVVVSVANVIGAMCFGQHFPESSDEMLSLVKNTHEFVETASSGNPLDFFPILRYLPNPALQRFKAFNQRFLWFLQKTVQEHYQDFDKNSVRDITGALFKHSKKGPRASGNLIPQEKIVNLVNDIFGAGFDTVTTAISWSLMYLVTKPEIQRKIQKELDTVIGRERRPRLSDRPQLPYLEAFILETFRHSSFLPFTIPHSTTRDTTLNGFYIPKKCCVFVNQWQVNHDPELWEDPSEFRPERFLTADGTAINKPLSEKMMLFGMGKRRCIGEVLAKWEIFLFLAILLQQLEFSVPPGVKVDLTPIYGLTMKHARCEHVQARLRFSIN

This assay concerns the target Cytochrome P450 1A2 (Homo sapiens) (UniProt P05177). As to the kind of experiment: Cytochrome panel assay with activity outcomes. The conditions noted are these: recombinant CYP, pro-luciferin dealkylation, luminescence, p450-cyp1a2; series mostly up to 57.1 µM; activity, negative = inhibition: at the top concentration.
In the case of `O=C(CCCCn1c(=S)[nH]c2ccsc2c1=O)NCc1ccco1`, the concentration at half-maximal activity (AC50) is 1.26 µM (active).
Consider `CNC(=S)N1CCN(c2cccc(OC)c2)CC1`, for which the AC50 is 15.8 µM (active).
`Cc1cc(C(=O)Nc2c(C)n(C)n(-c3ccccc3)c2=O)c2ccccc2n1`: the “activity, negative = inhibition” value was -5.52% (inactive).
On to `Brc1ccc(C2=Nn3c(nnc3-c3cccnc3)SC2)s1`, for which the AC50 was 5.01 µM (active).
The same measure, in the same setting: then `CCOC(=O)C1=C(N)Oc2ccc(Br)cc2[C@@H]1[C@@H](C#N)C(=O)OCC`, with 0.251 µM (active); and `COc1ccc(C(=O)NC(=S)NCc2ccccc2)cc1`, with 3.16 µM (active).
For `C#CCN(C)CCCOc1ccc(Cl)cc1Cl`, the AC50 is 631 nM (active) and 158 nM (active).
The same measure, in the same setting: the figure for `CNc1nc(-c2ccccc2C(F)(F)F)nc2ccccc12` is 0.251 µM (active); for `Clc1cccc(Cl)c1CSc1nnc(/C=C/c2ccccc2)o1` it is 4.47 µM (active).
Turning to `COc1ccccc1N/C(=N/S(=O)(=O)c1ccc(C)cc1)c1ccc(Cl)cc1`, the “activity, negative = inhibition” value is -27.1% (inactive).
Still for that read-out and setting: then `O=S(=O)(c1ccccc1)N1CCC2(CC1)CN(c1ccccn1)C2`, with -4.84% (inactive); and `C[C@@]12CCC(=O)C=C1CC[C@H]1[C@@H]2[C@@H](O)C[C@]2(C)[C@@H]1CC[C@@]2(O)C(=O)CO`, with -23.6% [at 11.4 µM] (inactive); and `O=S(=O)(O)[C@@H](c1ccccc1)[C@@H](O)c1ccccc1`, with -13.9% [at 2.29 µM] (inactive).
In the case of `Cc1ccc(C(=O)N/N=C/c2cc(C)n(-c3ccc(Br)cc3)c2C)cc1[N+](=O)[O-]`, the “activity, negative = inhibition” value was -30% (inactive).
The same measure, in the same setting: the figure for `COCCNC(=O)COc1ccc(OCCNC[C@@H](O)COc2ccccc2)cc1` is -35.6% (inactive); for `CCNC(=S)NNC(=O)c1cc(CC(C)C)nc2ccccc12` it is -18.6% (inactive).
As to `COc1ccc(-c2nnc(-c3ccc(OCC(C)C)cc3)o2)cc1`, the “activity, negative = inhibition” value is -20.8% (inactive).
Still for that read-out and setting: then `CCOC(=O)/C(C(N)=NCCCO)=C(/O)c1ccccc1`, with -29.7% (inactive).
For the molecule `CCc1cccc(C)c1NC(=O)CSc1nc2ccc(N3C(=O)c4ccccc4C3=O)cc2s1`, the “activity, negative = inhibition” value is -15.9% (inactive).
As to `O=[N+]([O-])c1cc(/C=N/N2CCN(C3c4ccccc4-c4ccccc43)CC2)ccc1Cl`, the “activity, negative = inhibition” value is -17% (inactive).
For the molecule `COCCN1C(=O)C(=O)/C(=C(/O)c2cccc(OC)c2)C1c1ccco1` (stereo unspecified), the “activity, negative = inhibition” value is -13.8% (inactive).
For the molecule `Cc1ccc2nc(NC(=O)CSCC(=O)OCC(=O)c3ccc(Br)cc3)sc2c1`, the AC50 is 8.91 µM (active).
Same read-out and setting: then `COc1ccc(C(=O)Nc2scc(-c3ccc(Cl)cc3Cl)c2C(N)=O)cc1`, with 0.447 µM (active).
On to `O=C(O/N=C\c1ccc(N2CCCCC2)c([N+](=O)[O-])c1)c1c(F)cccc1F`, for which the AC50 is 0.708 µM (active).
Turning to `Cc1cc(C)c(S(C)(=O)=O)c(Oc2ccc(C(C)(C)C)cc2)n1`, the concentration at half-maximal activity (AC50) was 4.47 µM (active).
As for `CCNc1ncc2nc(-c3ccccc3)c(=O)n(CCC#N)c2n1`, the AC50 is 3.16 µM (active).
Turning to `Cc1ccc(C(C2C(=O)CC(C)(C)CC2=O)C2C(=O)CC(C)(C)CC2=O)s1`, the “activity, negative = inhibition” value is -22.3% (inactive).
The same measure, in the same setting: then `O=S(=O)(/N=C(/Nc1ccc(F)cc1F)c1ccc(Cl)cc1)c1ccccc1`, with 9.3% (inactive).
Consider `CC(C)COP(=O)(OCC(C)C)C(O)c1ccccc1F` (stereo unspecified), for which the “activity, negative = inhibition” value is -3.98% (inactive).
With `COc1ccccc1CNc1ncncc1-c1cccnc1`, the AC50 is 0.794 µM (active).
In the case of `c1cncc(-c2cncnc2NCc2cccs2)c1`, the AC50 is 0.316 µM (active).
On to `CCOC(=O)c1c(C)n(C)c2ccc(OC(=O)c3ccco3)cc12`, for which the AC50 is 0.355 µM (active).
For `Cc1ccccc1C(=O)N/N=C/c1ccncc1`, the AC50 is 12.6 µM (active).
On the same count and under the same terms, then `Cc1cc([N+](=O)[O-])c(C)c(Br)c1C`, with 1 µM (active).
For the molecule `O=C(CSc1ccccn1)Nc1nc2ccc(Br)cc2s1`, the AC50 is 2.51 µM (active).
Same read-out and setting: then `CC(C)OCCCN1CN(S(=O)(=O)c2cccc(Cl)c2)c2nc3ccccc3nc21`, with 14.1 µM (active).
Turning to `CCCCCCCCC(=O)N/N=C/c1cccc(Br)c1`, the AC50 was 0.891 µM (active).
As to `COCCn1c(=O)cnc2cnc(Oc3ccc(OC)cc3)nc21`, the concentration at half-maximal activity (AC50) is 5.01 µM (active).
The same measure, in the same setting: then `Clc1ccc(-c2nnc(-c3cccc4ccccc34)o2)cc1Cl`, with 2 µM (active); and `Cc1cccc(NC(=S)NNC(=O)c2csc3c2CCCC3)c1`, with 8.91 µM (active).
`COc1ccc([C@@H]2CNC(=O)C2)cc1OC1CCCC1`: the AC50 is 3.16 µM (active) and 3.98 µM (active).
Turning to `CC(C)NC(=O)N1CCC2(CC1)CCN(C(=O)c1ccncc1)CC2`, the “activity, negative = inhibition” value is -10.1% (inactive).
In the case of `Cc1cc2nnc(SCC(=O)N3CCN(c4ccccc4)CC3)n2c(N)n1`, the “activity, negative = inhibition” value is -10.5% (inactive).
On the same count and under the same terms, the figure for `CCn1c(=O)cc(SCC(=O)Nc2cc(OC)c(OC)c(OC)c2)c2ccccc21` is -28.7% (inactive).
Regarding `COc1ccc2[nH]cc(CCNc3ncncc3-c3ccccc3C(F)(F)F)c2c1`, the AC50 was 10 µM (active).
In the case of `CCC(C)Nc1nc(OCC(F)(F)F)nc(OCC(F)(F)F)n1` (stereo unspecified), the concentration at half-maximal activity (AC50) is 10 µM (active).
`CCCCN(C(=S)Nc1ccccc1)C1CCS(=O)(=O)C1` (stereo unspecified): the “activity, negative = inhibition” value was -16.7% (inactive).
As to `Cn1c(=O)c2[nH]c(CS(=O)(=O)Cc3nc4c([nH]3)c(=O)n(C)c(=O)n4C)nc2n(C)c1=O`, the activity, negative = inhibition was -21.1% [at 2.29 µM] (inactive).
For `COc1ccc(NC(=S)N(CCc2nc3cc(C)c(C)cc3[nH]2)Cc2cccnc2)cc1`, the concentration at half-maximal activity (AC50) was 15.8 µM (active).
On the same count and under the same terms, the figure for `COc1ccccc1-c1cc(NCc2cccnc2)ncn1` is 0.316 µM (active).
In the case of `Cn1cccc1C(=O)N1CCC2(CCN(Cc3nccs3)CC2)CC1`, the “activity, negative = inhibition” value was -6.85% (inactive).
As for `CCOC(=O)CSc1nnc(CSc2nc3sc4c(c3c(=O)[nH]2)CCCC4)n1-c1ccccc1`, the concentration at half-maximal activity (AC50) is 14.1 µM (active).
On to `c1ccc2c(CC3=NCCN3)cccc2c1`, for which the “activity, negative = inhibition” value is -10.3% [at 25.6 µM] (inactive).
Same read-out and setting: the figure for `COC(=O)[C@@H]1CC[C@H](C)[C@@H](c2ccc(C)cc2)N1C(=O)c1ccc(/C=N\OCC[C@@H]2C=C[C@H](OC(C)=O)[C@H](COC(C)=O)O2)cc1` is -3.4% [at 11.4 µM] (inactive).
On the same count and under the same terms, then `NCCCCCCCCCCN`, with -5.54% (inactive); and `O=c1n(-c2ccccc2)c(=O)n2n1CC[C@H]1/C(=N\OC[C@@H](O)COCc3ccco3)[C@H]3O[C@@H]3[C@@H](O)[C@@H]12`, with -3.26% [at 11.4 µM] (inactive) and -7.74% [at 11.4 µM] (inactive).
Still for that read-out and setting: the figure for `Cc1ccc(C(=O)C2CCNCC2)cc1` is -9.47% (inactive).
For the molecule `O=C(Cc1ccccc1)NC1CCN(S(=O)(=O)c2ccc(C(=O)O)cc2)CC1`, the “activity, negative = inhibition” value is 15.4% (inactive).
For the molecule `NS(=O)(=O)c1cc2c(cc1Cl)NC(CSCc1ccccc1)=NS2(=O)=O`, the “activity, negative = inhibition” value was -0.403% [at 25.6 µM] (inactive).
For the molecule `COc1cccc(Cn2c(=O)c(-c3cccs3)nc3cnc(OC)nc32)c1`, the concentration at half-maximal activity (AC50) is 3.16 µM (active).
Regarding `COc1ccccc1C/C(N)=N/OC(=O)c1ccc(C)c([N+](=O)[O-])c1`, the half-maximal activity concentration (AC50) is 14.1 µM (active).
Still for that read-out and setting: the figure for `N#C/C(=C\c1cn[nH]c1-c1ccccc1)C(=O)NC1CCCCCC1` is 11.2 µM (active); for `Cn1c(=O)c(-c2ccccc2)nc2cnc(N3CCOCC3)nc21` it is 2 µM (active).
Regarding `CNC(=O)C(=O)NCCc1ccc(Cl)cc1`, the AC50 is 7.08 µM (active).
Still for that read-out and setting: then `CSc1nnc(-c2ccc(Cl)cc2Cl)o1`, with 2.51 µM (active); and `CCCCCOC(=O)c1c(N)n(CCOC)c2nc3ccccc3nc12`, with 1 µM (active).
Regarding `CCN(CC)S(=O)(=O)c1cc(C(=O)Nc2ccccc2C(=O)O)ccc1OC`, the AC50 was 15.8 µM (active).
With `CCOC(=O)c1c(-c2cccc(C)c2)csc1NC(=O)c1c(-c2ccccc2)noc1C`, the “activity, negative = inhibition” value was 6.98% (inactive).
For the molecule `CC(C)(C)NC(=S)Nc1ccc(Nc2ccccc2)cc1`, the AC50 was 14.1 µM (active).
Same read-out and setting: then `O=[N+]([O-])c1cc(F)c(N2CCOCC2)cc1N1CCCCC1`, with 1.26 µM (active).
For the molecule `Cc1ccc(S(=O)(=O)N2CCN(C(=O)C3COc4ccccc4O3)CC2)cc1C` (stereo unspecified), the “activity, negative = inhibition” value is -49% (inactive).
Turning to `Cn1cccc1CC(=O)N/N=C\c1cccs1`, the AC50 was 15.8 µM (active).
Still for that read-out and setting: then `CCNc1ncc2nc(-c3ccccc3)c(=O)n(Cc3cccs3)c2n1`, with 0.316 µM (active).
For the molecule `COc1cccc([C@@H]2Oc3ccc(Br)cc3C(=O)[C@H]2O)c1`, the activity, negative = inhibition is -3.35% [at 11.4 µM] (inactive).
In the case of `Cc1ccc(NC(=O)Nc2nc(-c3ccc(C)s3)cs2)cc1`, the AC50 was 1.58 µM (active).
`CN1CCN(c2ncc3nc(-c4cccc(C#N)c4)c(=O)n(Cc4ccc(F)cc4)c3n2)CC1`: the “activity, negative = inhibition” value was -15.5% (inactive).
The same measure, in the same setting: the figure for `CC(=O)OC[C@H]1O[C@@H](O/N=C\[C@@H](C)[C@H](OCc2ccccc2)C(C)C)[C@H](OC(C)=O)[C@@H](OC(C)=O)[C@H]1OC(C)=O` is -8.7% [at 11.4 µM] (inactive); for `CC(=O)OC[C@@H]1O[C@@H](O/N=C2/C[C@@H](O)[C@@H](O)[C@@H]3[C@@H]4C(=O)N([C@@H](C)c5ccccc5)C(=O)[C@H]4CC[C@H]23)[C@H](OC(C)=O)[C@H](OC(C)=O)[C@@H]1OC(C)=O` it is 3.02% [at 11.4 µM] (inactive); for `CN1CCC2(CC1)CCN(S(=O)(=O)c1ccccc1)CC2` it is -11% (inactive).
Still for that read-out and setting: then `CC1(C)CC(=O)c2cn3ncnc3nc2C1`, with -18.9% (inactive).
`CCC(=O)Nc1ccc2c(c1)C(=O)c1ccccc1C2=O`: the half-maximal activity concentration (AC50) was 0.316 µM (active).
For `COc1cccc([C@H](O)Cn2cc(-c3cccc(CON=C(C)C)c3)nn2)c1`, the activity, negative = inhibition was -3.64% [at 11.4 µM] (inactive).
Still for that read-out and setting: then `CC(=O)N1CCC2(CCN(Cc3ccccc3)CC2)CC1`, with -1.26% (inactive); and `Oc1cc2c(c(Cl)c1O)CCNC[C@H]2c1ccccc1`, with -20.5% (inactive).
`COc1cccc(Cn2c(=O)c(-c3cc(F)cc(F)c3)nc3cnc(N4CCN(C)CC4)nc32)c1`: the “activity, negative = inhibition” value is -16.9% (inactive).
On the same count and under the same terms, the figure for `CC1=C(C#N)C(NC(=O)C2CCCCC2)(C(F)(F)F)C(=O)N1` (stereo unspecified) is -19.3% (inactive); for `NCCNC(=S)S` it is -13.2% [at 2.29 µM] (inactive).
`CCN(CC)C(=O)CSc1nc2ccc(NC(=O)CSc3nnc(COc4ccccc4C)n3C)cc2s1`: the “activity, negative = inhibition” value was -15.6% (inactive).
Still for that read-out and setting: the figure for `COc1ccc(O[C@H]2C=C[C@@H](c3ccccc3)O[C@H]2COC(=O)CC/C(C)=N\O[C@@H](C)c2cn([C@H](CO)Cc3ccccc3)nn2)cc1` is -0.286% [at 11.4 µM] (inactive) and -5.55% [at 11.4 µM] (inactive); for `CCOC(=O)N1CCN(C(=O)CNCc2cccs2)CC1` it is 0.601% (inactive); for `OC[C@@H]1O[C@@H](n2cnc3c(N[C@@H]4C[C@@H]5CC[C@H]4C5)ncnc32)[C@@H](O)[C@H]1O` it is -14.4% (inactive).
Still for that read-out and setting: then `Nc1ccn([C@@H]2O[C@H](COC(=O)C34CC5CC(CC(C5)C3)C4)[C@@H](O)[C@@H]2O)c(=O)n1`, with -18.7% [at 2.29 µM] (inactive).
Still for that read-out and setting: the figure for `CC(C)C(=O)NCCCc1ccccc1` is -15.1% (inactive).
With `O=C(Cc1ccccc1[N+](=O)[O-])NCc1ccccc1Cl`, the “activity, negative = inhibition” value is -12.7% (inactive).
Turning to `Nc1cc(N)nc(SCC(=O)c2ccccc2)n1`, the “activity, negative = inhibition” value is -16.7% (inactive).
With `Cc1nn2c([nH]c(=O)c3ccccc32)c1C=O`, the AC50 is 2.51 µM (active).

(Values after PubChem BioAssay AID1851 (National Center for Advancing Translational Sciences (NCATS), 2009).)
